{"source": "paper PMC4336329", "about": "(PLoS ONE, 2015)", "note": "About 14,000 (4.5%) of roughly 310,000 compounds showed an effect of 50% or more. The effect is printed as a negative number. Many of the other results were omitted from the sample, so strong results are more common in it than they were.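 Also: peak tail current of the secondary pulse compared with the same well before compound.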"}
{"molecular_target": "human ether-à-go-go-related gene (hERG) potassium channel (human, UniProt Q12809)", "sequence (Q12809 whole entry, looked up)": "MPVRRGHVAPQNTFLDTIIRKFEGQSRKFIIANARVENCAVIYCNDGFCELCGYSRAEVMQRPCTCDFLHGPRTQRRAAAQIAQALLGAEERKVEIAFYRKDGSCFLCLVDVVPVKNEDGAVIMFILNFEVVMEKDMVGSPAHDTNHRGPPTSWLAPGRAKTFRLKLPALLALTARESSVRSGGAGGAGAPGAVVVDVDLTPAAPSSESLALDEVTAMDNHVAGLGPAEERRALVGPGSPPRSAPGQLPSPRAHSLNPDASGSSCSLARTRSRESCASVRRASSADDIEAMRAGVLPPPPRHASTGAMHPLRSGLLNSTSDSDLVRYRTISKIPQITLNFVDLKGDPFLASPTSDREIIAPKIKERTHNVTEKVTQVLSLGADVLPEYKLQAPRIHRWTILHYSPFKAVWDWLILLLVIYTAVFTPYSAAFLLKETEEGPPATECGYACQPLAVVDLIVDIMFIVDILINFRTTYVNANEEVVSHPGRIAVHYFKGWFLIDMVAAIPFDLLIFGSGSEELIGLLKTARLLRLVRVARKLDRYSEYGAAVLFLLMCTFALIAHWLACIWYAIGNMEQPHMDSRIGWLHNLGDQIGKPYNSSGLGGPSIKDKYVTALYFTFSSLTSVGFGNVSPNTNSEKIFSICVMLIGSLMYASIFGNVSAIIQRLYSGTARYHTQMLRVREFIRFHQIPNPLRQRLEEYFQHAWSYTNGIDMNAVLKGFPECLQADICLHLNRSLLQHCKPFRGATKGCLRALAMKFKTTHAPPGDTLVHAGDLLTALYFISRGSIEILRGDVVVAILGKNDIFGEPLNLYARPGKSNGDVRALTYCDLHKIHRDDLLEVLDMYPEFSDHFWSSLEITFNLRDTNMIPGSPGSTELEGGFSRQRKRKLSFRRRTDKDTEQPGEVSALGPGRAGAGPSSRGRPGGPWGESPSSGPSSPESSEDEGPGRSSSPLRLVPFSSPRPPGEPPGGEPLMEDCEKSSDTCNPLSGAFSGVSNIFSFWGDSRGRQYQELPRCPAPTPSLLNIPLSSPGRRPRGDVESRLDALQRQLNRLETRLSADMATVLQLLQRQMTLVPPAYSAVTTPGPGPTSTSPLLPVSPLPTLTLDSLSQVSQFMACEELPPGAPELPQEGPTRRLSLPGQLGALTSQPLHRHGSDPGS", "test": "primary screen, population patch clamp on CHO cells stably expressing hERG; higher = less effect of the substance", "units": {"hERG current change (%, negative = inhibition) at 10uM": "%"}}
{"smiles": "CCn1c(SCC(=O)N2CCCc3ccccc32)nc2ccccc2c1=O", "hERG current change (%, negative = inhibition) at 10uM": -18.7}
{"smiles": "O=[N+]([O-])c1cccc(NC(=S)NCc2ccncc2)c1", "hERG current change (%, negative = inhibition) at 10uM": 0.695}
{"smiles": "CS(=O)(=O)N1N=C(c2cccs2)CC1c1ccccc1", "note": "(stereo not drawn)", "hERG current change (%, negative = inhibition) at 10uM": -11.3}
{"smiles": "CN(C)CCN(C(=O)c1ccc2c(c1)OCCO2)c1nc2ccc(Cl)cc2s1.Cl", "hERG current change (%, negative = inhibition) at 10uM": -1.19}
{"smiles": "O=C(Nc1ccc(C(=O)N2CCOCC2)cc1)c1cccc(Br)c1", "hERG current change (%, negative = inhibition) at 10uM": 3.11}
{"smiles": "Cn1c(=O)c2c(nc(SCCN3CCOCC3)n2Cc2ccccc2)n(C)c1=O", "hERG current change (%, negative = inhibition) at 10uM": -32.5}
{"smiles": "O=C1COc2ccc(C(=O)COC(=O)c3ncc(Cl)c(Cl)c3Cl)cc2N1", "hERG current change (%, negative = inhibition) at 10uM": 36.6}
{"smiles": "Cc1ccc(-n2c(C)cc(/C=C3\\NC(=O)NC3=O)c2C)c(C)c1", "hERG current change (%, negative = inhibition) at 10uM": -5.9}
{"smiles": "Cc1cc(Br)ccc1OCCCCNC(C)(C)C.O=C(O)C(=O)O", "hERG current change (%, negative = inhibition) at 10uM": -53.9}
{"smiles": "Cc1noc(C)c1S(=O)(=O)N1CCCN(C(=O)/C=C/c2ccccc2F)CC1", "hERG current change (%, negative = inhibition) at 10uM": -70.9}
{"smiles": "COc1ccc(F)cc1CN1CCN(C(=O)CCC(=O)Nc2nnc(C3CCCCC3)s2)CC1", "hERG current change (%, negative = inhibition) at 10uM": -6.04}
{"smiles": "COc1ccc(CCN2CC(C(=O)NCc3ccccc3)CCC2=O)cc1", "note": "(stereo not drawn)", "hERG current change (%, negative = inhibition) at 10uM": -8.79}
{"smiles": "COc1ccc(C)cc1NC(=O)CN1CCN(c2ccccn2)CC1", "hERG current change (%, negative = inhibition) at 10uM": -11.7}
{"smiles": "Cl.OCCN1CCN(CC(O)COCc2ccc3c(c2)OCO3)CC1", "note": "(stereo not drawn)", "hERG current change (%, negative = inhibition) at 10uM": -1.01}
{"smiles": "Cc1ccnc(N2CCC(C(=O)NNC(=O)COc3cccc4ccccc34)CC2)n1", "hERG current change (%, negative = inhibition) at 10uM": 11.2}
{"smiles": "O=C(c1cc(-c2ccc(Br)cc2)n[nH]1)N1CCN(C(=O)c2ccccc2Br)CC1", "hERG current change (%, negative = inhibition) at 10uM": -32.4}
{"smiles": "Cc1ccc(S(=O)(=O)NCCCNc2ccc([N+](=O)[O-])cc2)cc1", "hERG current change (%, negative = inhibition) at 10uM": -65.2}
{"smiles": "COC(=O)c1ccc(OC)c(CSc2nnc(COc3ccc(OC)cc3)o2)c1", "hERG current change (%, negative = inhibition) at 10uM": -27.1}
{"smiles": "COc1ccc(S(=O)(=O)N2CCCC(C(=O)O)C2)cc1Cl", "note": "(stereo not drawn)", "hERG current change (%, negative = inhibition) at 10uM": 6.43}
{"smiles": "CCOC(=O)N1CCN(C(=O)CCC2CCCC2)CC1", "hERG current change (%, negative = inhibition) at 10uM": 9.89}
{"smiles": "COc1cc(NC(=S)N2CCN(C/C=C/c3ccccc3)CC2)cc(OC)c1", "hERG current change (%, negative = inhibition) at 10uM": -10.7}
{"smiles": "COc1ccc(S(=O)(=O)Nc2c(NC3CCCCC3)c3ccccc3oc2=O)cc1OC", "hERG current change (%, negative = inhibition) at 10uM": -6.99}
{"smiles": "O=C(Nc1cccc(C(F)(F)F)c1)c1cccnc1N1CCN(CCO)CC1", "hERG current change (%, negative = inhibition) at 10uM": -63.8}
{"smiles": "COc1ccc(C(=O)NC2CCN(CC(=O)NCc3ccccc3)CC2)cc1", "hERG current change (%, negative = inhibition) at 10uM": -24.4}
{"smiles": "CCn1c(COc2ccc(=O)n(-c3ccccc3)n2)nnc1SCc1ccccc1C", "hERG current change (%, negative = inhibition) at 10uM": -65.4}
{"smiles": "Cc1ccccc1C(=O)NC(=S)NCc1cccnc1", "hERG current change (%, negative = inhibition) at 10uM": 31.9}
{"smiles": "CCOC(=O)C1=C(N)N2C(=O)C(C)SC2=C(C(=O)OCC)C1c1cc(OC)c(OC)c(OC)c1", "note": "(stereo not drawn)", "hERG current change (%, negative = inhibition) at 10uM": 1.27}
{"smiles": "O=C(/C=C\\c1cccs1)N1CCN(Cc2ccc3c(c2)OCO3)CC1", "hERG current change (%, negative = inhibition) at 10uM": -57.8}
{"smiles": "COc1cccc(CN2CCC(N(CCc3ccccc3)Cc3ccccc3)CC2)c1OC.O=C(O)C(=O)O", "hERG current change (%, negative = inhibition) at 10uM": -60.3}
{"smiles": "CC(=O)N(Cc1cccnc1)Cc1cc2ccccc2[nH]c1=O", "hERG current change (%, negative = inhibition) at 10uM": 3.63}
{"smiles": "Cc1ccc(CN2CCSCC2)cc1", "hERG current change (%, negative = inhibition) at 10uM": 17.4}
{"smiles": "CCOC(=O)C1(CCc2ccccc2)CCN(Cc2cccc3cnccc23)CC1", "hERG current change (%, negative = inhibition) at 10uM": -69.6}
{"smiles": "O=C(Nc1ccc2c(c1)OCO2)N1CCN(C/C=C/c2ccccc2)CC1", "hERG current change (%, negative = inhibition) at 10uM": -15.4}
{"smiles": "Cc1ccc(S(=O)(=O)N2CCC(=O)N(C(COCc3cccc(Cl)c3)C(C)C)CC2)cc1", "note": "(stereo not drawn)", "hERG current change (%, negative = inhibition) at 10uM": -35.2}
{"smiles": "O=S(=O)(c1ccc(F)cc1)c1nc(-c2ccccc2F)oc1N1CCCCC1", "hERG current change (%, negative = inhibition) at 10uM": -20}
{"smiles": "COc1ccccc1N1CCN(C2CCCN(C(=O)CCn3cncn3)C2)CC1", "note": "(stereo not drawn)", "hERG current change (%, negative = inhibition) at 10uM": 13}
{"smiles": "CC(=O)c1c(N2CCN(C(=O)c3ccco3)CC2)nc(=S)n(-c2ccccc2)c1C", "hERG current change (%, negative = inhibition) at 10uM": -1.95}
{"smiles": "CCN(CC)CCn1c2c(c(SCC(=O)Nc3cc(OC)cc(OC)c3)nc1=O)CCC2", "hERG current change (%, negative = inhibition) at 10uM": -70.1}
{"smiles": "C/C(=N\\NC(=O)CSc1nc(C)cc(C)n1)c1ccc2c(c1)OCCO2", "hERG current change (%, negative = inhibition) at 10uM": 18.3}
{"smiles": "N#Cc1ccc(OCC(O)CN2CCN(C(c3ccccc3)c3ccccc3)CC2)cc1", "note": "(stereo not drawn)", "hERG current change (%, negative = inhibition) at 10uM": -72.1}
{"smiles": "CC(C)(C)C(=O)CNS(=O)(=O)c1ccc(S(=O)(=O)NC2CC2)cc1", "hERG current change (%, negative = inhibition) at 10uM": 12.3}
{"smiles": "CCNc1nc(SC(C)C(=O)Nc2ccccc2)nc(N(C)C)n1", "note": "(stereo not drawn)", "hERG current change (%, negative = inhibition) at 10uM": 11.8}
{"smiles": "CN(C)CCCN(Cc1cc2cc3c(cc2[nH]c1=O)OCO3)C(=S)Nc1ccccc1", "hERG current change (%, negative = inhibition) at 10uM": -36.6}
{"smiles": "COc1cccc(-c2ccc(NC(=O)C3CCCN(CCCn4nc(C)cc4C)C3)cc2)c1", "note": "(stereo not drawn)", "hERG current change (%, negative = inhibition) at 10uM": -66}
{"smiles": "O=C(CN1CCN(S(=O)(=O)c2ccc(Br)cc2)CC1)Nc1ccc2c(c1)OCCO2", "hERG current change (%, negative = inhibition) at 10uM": -27.9}
{"smiles": "O=C(CCC(=O)N1CCOc2ccc(Cl)cc21)N1CCN(c2ccccn2)CC1", "hERG current change (%, negative = inhibition) at 10uM": -57.5}
{"smiles": "COc1ccc(CNC(=O)c2cc3c(=O)n4cccc(C)c4nc3n(CC3CCCO3)c2=N)cc1", "note": "(stereo not drawn)", "hERG current change (%, negative = inhibition) at 10uM": -77.2}
{"smiles": "CCn1c(=O)cc(OCC(=O)Nc2ccccc2C#N)c2ccccc21", "hERG current change (%, negative = inhibition) at 10uM": 6.06}
{"smiles": "CN(CC(=O)Nc1cccc(F)c1)C(=O)/C=C/c1cn(Cc2ccccc2)nc1-c1cccnc1", "hERG current change (%, negative = inhibition) at 10uM": -48.8}
{"smiles": "CC(OC(=O)CCC(=O)c1cccs1)C(=O)NC1CCCCC1C", "note": "(stereo not drawn)", "hERG current change (%, negative = inhibition) at 10uM": -6.24}
{"smiles": "COc1ccc(-c2nc(C#N)c(N3CCC(C(N)=O)CC3)o2)cc1", "hERG current change (%, negative = inhibition) at 10uM": -15.6}
{"smiles": "O=C(Cc1ccccc1)N1CCN(C2CCCCCC2)CC1.O=C(O)C(=O)O", "hERG current change (%, negative = inhibition) at 10uM": -19.2}
{"smiles": "CC1(C)C2CCC(C2)C1(C)NC(=O)CN1CCCC1.Cl", "note": "(stereo not drawn)", "hERG current change (%, negative = inhibition) at 10uM": -0.213}
{"smiles": "CCC1CN(C(=O)NCc2ccc(F)cc2)c2cc(Cl)ccc2O1", "note": "(stereo not drawn)", "hERG current change (%, negative = inhibition) at 10uM": 12.5}
{"smiles": "Clc1ccc(-c2nnc3sc(Cc4cccs4)nn23)cc1", "hERG current change (%, negative = inhibition) at 10uM": 4.77}
{"smiles": "COc1ccc(NC(=O)c2cn(CCC#N)nc2-c2cccs2)cc1", "hERG current change (%, negative = inhibition) at 10uM": -11.3}
{"smiles": "CCOC(=O)c1c(-c2ccccc2)oc2ccc(O)c(CN3CCN(C)CC3)c12", "hERG current change (%, negative = inhibition) at 10uM": -23.5}
